For 39 compounds, z-score and corrected activity, negative = more killing results are on record in PubChem BioAssay AID1508625 (Wald Lab, School of Medicine, Case Western Reserve …, 2021).

The test in a line: small molecules boosting NK-mediated OVCAR3 lysis – imaging, primary NK cells, calcein-AM imaging, primary screen (AID 1508625).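 For z-score: more negative robust z means stronger NK killing of tumor cells.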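 Note: compound given to NK cells 16 h before adding targets at 1.5 to 1 ratio.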 The following applies: OVCAR3 lysis by primary NK cells, at 5 µM; z-score: measured here: robust Z-score, single-point normalisation.
For the compound `O=C(Nc1ccc(Cl)cc1)c1ccc(F)c(S(=O)(=O)N2CCOCC2)c1`, the z-score is -1.77 and the corrected activity, negative = more killing is -4.69%.

Take `CC(=O)c1cccc(NC(=O)c2ccc(NS(=O)(=O)c3ccccc3)cc2)c1`: the z-score is -1.71 and the corrected activity, negative = more killing is -4.58%.

On to `O=C1NC(=S)SC1=Cc1cc(Cl)ccc1O`, for which the z-score is -1.87 and the corrected activity, negative = more killing was -4.39%.

`Cc1[nH]c2ccc(-c3n[nH]c(=S)n3C)cc2c1C`: the corrected activity, negative = more killing is -0.764% and the z-score was -0.278.

`O=C(CSc1nc2cc3c(cc2c(=O)n1Cc1ccco1)OCO3)NCc1ccccc1`: the z-score was -1.24 and the corrected activity, negative = more killing was -4.67%.

Turning to `O=C1NN(c2cccc(Cl)c2)C(=O)C1=Cc1cc(Cl)ccc1O`, the z-score is -1.45 and the corrected activity, negative = more killing is -4.57%.

With `Cc1ccc(C(=O)Oc2ccc(C(=S)N3CCOCC3)cc2)cc1`, the z-score is -1.5 and the corrected activity, negative = more killing is -4.83%.

In the case of `Cc1cc(C)nc(N=C(N)Nc2cccc(F)c2)n1`, the z-score was 0.0433 and the corrected activity, negative = more killing was 0.14%.

With `CC(C)NCCCCOc1ccccc1-c1ccccc1`, the z-score is 0.626 and the corrected activity, negative = more killing is 1.68%.

In the case of `COc1ccc(-n2c(=S)[nH]c3cc(C(=O)Nc4cc(C(N)=O)ccc4OC)ccc3c2=O)c(OC)c1`, the corrected activity, negative = more killing was -3.49% and the z-score was -1.11.

In the case of `Cc1cc(Cl)nc(Cl)c1C(=O)O`, the corrected activity, negative = more killing was 0.175% and the z-score is 0.0658.

Regarding `Cc1c(C(=O)Nc2ccccc2O)cccc1[N+](=O)[O-]`, the corrected activity, negative = more killing is -4.28% and the z-score was -1.61.

Take `Cc1ccc(-n2nc(C)c(C=Cc3onc(C)c3[N+](=O)[O-])c2C)cc1`: the corrected activity, negative = more killing is -6.18% and the z-score was -1.84.

`CCOC(=O)c1ccc(NC(=O)c2cnc3n(c2=O)CCS3)cc1`: the corrected activity, negative = more killing is -6.64% and the z-score was -2.11.

As for `Cc1nc2ccc3nc(NC(=O)c4cc([N+](=O)[O-])ccc4Cl)sc3c2s1`, the z-score is -0.528 and the corrected activity, negative = more killing was -2.51%.

As to `CCCCNCC(=O)Nc1ccc(Br)cc1`, the z-score is -1.88 and the corrected activity, negative = more killing was -5.05%.

Consider `CS(=O)(=O)N(CC(=O)N1CCOCC1)c1ccc2c(c1)OCCO2`, for which the z-score was -1 and the corrected activity, negative = more killing was -1.8%.

Take `Cc1ccc(N2CCN(c3ccc(N4C(=O)C5CCCCC5C4=O)cc3[N+](=O)[O-])CC2C)cc1` (stereo not drawn): the z-score is -1.7 and the corrected activity, negative = more killing was -4.67%.

For the compound `Cc1ccc(OCCCCNC2CCCCC2)c(C)c1`, the z-score was 2.34 and the corrected activity, negative = more killing was 4.21%.

Regarding `O=C1C(=O)N(CO)C(c2ccccc2)C1=C(O)c1ccccc1` (stereo not drawn), the z-score was -1.23 and the corrected activity, negative = more killing was -3.26%.

In the case of `COc1ccc(-c2nocc2C(N)=O)cc1OC`, the corrected activity, negative = more killing was -3.72% and the z-score was -1.63.

Take `C=CCNC(=O)c1ccc2snnc2c1`: the corrected activity, negative = more killing was -1.6% and the z-score was -0.478.

Take `Cc1ccc(-n2c(C)cc(C(=S)N3CCOCC3)c2C)cc1Cl`: the corrected activity, negative = more killing is -4.03% and the z-score is -1.54.

With `COCCOC(=O)C1=C(C)N(C)C(=O)NC1c1ccccc1Cl` (stereo not drawn), the z-score is -1.32 and the corrected activity, negative = more killing is -3.72%.

For the compound `O=C(NCCc1ccccc1Cl)C1CC(=O)N(C2CCCCC2)C1` (stereo not drawn), the z-score is -1.04 and the corrected activity, negative = more killing is -2.73%.

Consider `O=C(NN=Cc1ccc[nH]1)C(O)c1ccccc1` (stereo not drawn), for which the corrected activity, negative = more killing was -2.59% and the z-score is -0.823.

As for `O=C(Cc1ccccc1)Nc1ccc2oc(-c3ccc(I)cc3)nc2c1`, the z-score is -0.361 and the corrected activity, negative = more killing was -1.02%.

As for `CN(C)c1ccc(C=CC=C2SC(=S)N(Cc3ccccc3)C2=O)cc1`, the corrected activity, negative = more killing was -3.62% and the z-score was -1.88.

`CCOc1ccc(S(=O)(=O)Nc2ccc(Cl)cc2)c2cccnc12`: the z-score was -0.989 and the corrected activity, negative = more killing is -3.11%.

For the compound `COc1ccc(Cc2nc3c4c5c(sc4ncn3n2)C(C)(C)NC(C)(C)C5)cc1OC`, the z-score is -1.03 and the corrected activity, negative = more killing is -2.36%.

Take `Cc1ccc(C(=O)CC2(O)C(=O)N(C(C)C)c3ccccc32)c(C)c1` (stereo not drawn): the corrected activity, negative = more killing is -3.79% and the z-score was -1.13.

On to `COc1cc(OC)c(OC)cc1CN1CCN(C(=O)c2ccncc2)CC1`, for which the corrected activity, negative = more killing is -2.22% and the z-score was -0.992.

Turning to `CCOc1ccc(C2C(N3C(=O)c4ccc([N+](=O)[O-])cc4C3=O)C(=O)N2c2ccc(Cl)cc2)cc1` (stereo not drawn), the corrected activity, negative = more killing was 0.896% and the z-score was 0.278.

On to `Cc1cc(Br)ccc1NC(=O)CCNC(=O)Cn1cnc2sc3c(c2c1=O)CCCC3`, for which the z-score was -0.0893 and the corrected activity, negative = more killing is -0.281%.

Turning to `Cn1c2ccccc2c(=Nc2ccc(Br)cc2)c2ccccc21`, the z-score was -1.48 and the corrected activity, negative = more killing was -4.16%.

On to `COc1ccccc1CNC(=O)CCS(=O)(=O)Cc1ccccc1C`, for which the z-score was -1.18 and the corrected activity, negative = more killing was -4.37%.

`COc1ccc(CNC(=O)Cn2c(=S)[nH]c3ccccc3c2=O)cc1`: the corrected activity, negative = more killing is -4.59% and the z-score was -1.22.

With `CN1CCc2c(sc3c2C(=O)NC(c2cccc(OCc4ccccc4)c2)N3)C1` (stereo not drawn), the corrected activity, negative = more killing is -3.2% and the z-score was -0.991.

For `COC(=O)c1ccc(CN2CCN3CCCC3C2C)cc1` (stereo not drawn), the corrected activity, negative = more killing was -3.15% and the z-score is -1.38.
